Test results from PubChem BioAssay.
Calls of active or inactive are those of the source. Rule as the data show it: active = inhibition above about 25%; inactive = the rest.

Test: VP16 transactivation inhibitors, counter-screen for SRC1 inhibitor project, cell-based, luminescence, high throughput (AID 588824)
Details: cell-based VP16 transactivation luciferase luminescence; at 3.6 µM; hits give high values

Row | SMILES | inhibition
1 | c1ccc(-n2cnc3cc(NCc4cccs4)ccc32)cc1 | -44.1% (inactive)
2 | CN(Cc1cccs1)C(=O)CN1CCN(S(=O)(=O)c2ccc3c(c2)OCCCO3)CC1 | -8.72% (inactive)
3 | C=C1C(=O)O[C@@]23[C@H]1CC[C@@H](C)[C@@H]2CC[C@@]1(C)O[C@@H]31 | 7.69% (inactive)
4 | Cc1cc(=O)oc2cc(OCc3ccc(C(=O)N4CCN(c5ccc([N+](=O)[O-])cc5)CC4)cc3)ccc12 | -3.02% (inactive)
5 | COCCn1cnc2c1c(=O)n(Cc1ccccc1C#N)c(=O)n2Cc1ccccc1 | 1.6% (inactive)
6 | CC(O)c1nc2cc([N+](=O)[O-])ccc2n1Cc1ccccc1 (stereo not drawn) | -6.35% (inactive)
7 | Cc1ccc(-n2ccc(-c3nn(-c4ccccc4)ccc3=O)n2)cc1 | 13.3% (inactive)
8 | COc1ccc(C(=O)Nc2ccnn2C2CCN(C3CCC3)CC2)cc1 | -0.43% (inactive)
9 | O=C(Nc1ccc2c(c1)OCCO2)C(c1cc2ccccc2o1)N1CCN(C/C=C/c2ccccc2)CC1 (stereo not drawn) | -12.4% (inactive)
10 | Cc1ccc(NNC(=O)C(=O)N2CCCCC2)cc1 | 11.6% (inactive)
11 | Cc1c(C)n2c(SCC(=O)NCc3ccc4c(c3)OCO4)nnc2[nH]c1=O | -7.94% (inactive)
12 | CC(=O)c1cccc(NC(=O)c2ccc(CN3CCc4ccccc4C3)cc2)c1 | 9.39% (inactive)
13 | CCCC(C)NC(=O)C1c2ccccc2Oc2ccccc21 (stereo not drawn) | -7.9% (inactive)
14 | COc1ccc(NC(=O)NNC(=O)COc2ccc3ccccc3c2)cc1OC | 8.08% (inactive)
15 | O=C(CN1C(=O)CCC1=O)Nc1ccc(S(=O)(=O)N2CCOCC2)cc1 | 4.05% (inactive)
16 | CC1CCCCN1c1ncnc2ccccc12 (stereo not drawn) | 17.9% (inactive)
17 | CCc1nnc(SCc2ccc(C(=O)OC)o2)n1N | 4.87% (inactive)
18 | FC(F)(F)c1cccc(Oc2ccc3c(C(F)(F)F)cc(C(F)(F)F)nc3n2)c1 | -6.43% (inactive)
19 | Cc1cc2nc(C3CCCCC3)c(Cc3cccc(F)c3)n2c(C)c1Br | 11.8% (inactive)
20 | COc1cccc(NC(=O)CN(C)CC(=O)Nc2ccc(C)c([N+](=O)[O-])c2)c1 | 27.2% (active)
21 | O=C1CCC/C1=c1\s/c(=C/c2cccnc2)c(=O)n1-c1ccccc1 | 17.8% (inactive)
22 | O=C(Nc1ccccc1N1CCOCC1)c1cc(-c2ccncc2)nc2ccccc12 | 2.98% (inactive)
23 | COC(=O)c1ccsc1NC(=O)CN1CCN(c2ncccn2)CC1 | -17.6% (inactive)
